# Measurements reported in PubChem BioAssay (Tox21).
# Calls of active or inactive are those of the source. A call without a number means that no potency is given here. Unless noted, calls follow the shape of the dose curve; as a rule, active = well fitted curve in the direction sought with a large enough effect in the repeat runs; inconclusive = weak or mixed curves; inactive = no such curve, though single readings can be large; an effect the other way counts as inactive or inconclusive.
# Assays:
# [1] = qHTS assay for small molecules that induce genotoxicity in human embryonic kidney cells expressing luciferase-tagged ATAD5 (AID 651632); also: nearly all actives have a fitted effect of over 15% in size; also: potency is read from the fitted curve at half-maximal effect
# In short: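 DMSO vehicle served as the control. HEK293T reporter cells, 16 hr at 37C, then 30 min Amplite at room temperature; ATAD5 induction is measured as luciferase activity.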
# [2] = qHTS assay for small molecule agonists of the p53 signaling pathway - cell viability (AID 651633; calls by dose curve; also: nearly all actives have a fitted effect of over 30% in size; also: potency is read from the fitted curve at half-maximal effect)
# In short: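 Viability counter-read: CellTiter-Glo luminescence (30 min, room temperature) in the same p53RE-bla plates. These plates had been exposed to compounds for 16 h at 37 C.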
# [3] = qHTS assay for small molecules that induce genotoxicity in human embryonic kidney cells expressing luciferase-tagged ATAD5 - cell viability (AID 651634; calls by dose curve; also: nearly all actives have a fitted effect of over 25% in size; also: potency is read from the fitted curve at half-maximal effect)
# In short: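 Here HEK293T cells with the ATAD5 luciferase reporter are incubated with test compounds for 15.5 hr, and cytotoxicity is then gauged by measuring protease activity in live cells using fluorescence.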
# [4] = qHTS assay for small molecule disruptors of the mitochondrial membrane potential - cell viability (AID 720634; calls by dose curve;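 also: human HepG2 liver cancer cells; nearly all actives have a fitted effect of over 20% in size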)
# In short: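 Viability of HepG2 cells is scored from ATP content by luminescence; cells are exposed to compound for 1 hr at 37 C and 5% CO2, then dosed with m-MPI dye before the CellTiter-Glo reagent.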
# [5] = qHTS assay for small molecule disruptors of the mitochondrial membrane potential (AID 720635); also: potency is read from the fitted curve at half-maximal effect
# In short: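 Mitochondrial membrane potential tracked with Mito-MPS dye, red aggregates (ex 540/em 590 nm) against green monomers (ex 490/em 535 nm). Compound treatment 1 hr at 37C, dye 30 min in HepG2.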
# [6] = qHTS assay to test for compound auto fluorescence at 590 nm (red) in HepG2 cells (AID 720674)
# In short: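 We screened compounds on adherent HepG2 cells, incubating them for an hour at 37 C in 5% CO2 before reading emission at 590 nm under 540 nm excitation; values reflect equivalence to Rose Bengal sodium fluorescence.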
# [7] = qHTS assay to test for compound auto fluorescence at 535 nm (green) in HepG2 cells (AID 720675)
# [8] = qHTS assay to test for compound auto fluorescence at 460 nm (blue) in HEK293 cells (AID 720678)
# In short: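 Measured: blue fluorescence (Ex 405/Em 460 nm) of compound-treated HEK293 cells, incubated overnight at 37C with 5% CO2 and scaled to triamterene equivalents.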
# [9] = qHTS assay to test for compound auto fluorescence at 590 nm (red) in HEK293 cells (AID 720679)
# In short: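 Using HEK293 cells at 2,000 per well, the screen added 23 nL of each compound after cell attachment and incubated overnight (37C, 5% CO2). The plate reader then captured red-label fluorescence, Ex/Em 540/590nm.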
# [10] = qHTS assay to test for compound auto fluorescence at 535 nm (green) in HEK293 cells (AID 720680)
# [11] = qHTS assay to test for compound auto fluorescence at 460 nm (blue) in HEK293 cell free culture (AID 720681)
# In short: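 Blue fluorescence (Ex 405/Em 460 nm, triamterene-equivalent) was read immediately after pin transfer of compound or DMSO into medium (DMEM, 10% FBS) without cells.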
# [12] = qHTS assay to test for compound auto fluorescence at 535 nm (green) in HEK293 cell free culture (AID 720682)
# In short: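 Cell-free medium (DMEM, 10% FBS) receives compound or DMSO by pintool. Plate read directly at Ex 485/Em 535 nm. Signal converted to fluorescein equivalency.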
# [13] = qHTS assay to test for compound auto fluorescence at 590 nm (red) in HEK293 cell free culture (AID 720683)
# In short: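 Red-channel autofluorescence of compounds in culture medium (DMEM, 10% FBS), no cells, measured at 540/590 nm. Rose Bengal sodium is the reference fluorophore for equivalence.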
# [14] = qHTS assay to test for compound auto fluorescence at 590 nm (red) in HepG2 cell free culture (AID 720684)
# In short: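 No cells present: MEM + 10% FBS only. Compound pinned in, red label read (540/590 nm). Activity = fluorescence equivalent to Rose Bengal sodium.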
# [15] = qHTS assay to test for compound auto fluorescence at 460 nm (blue) in HepG2 cell free culture (AID 720685)
# In short: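 Cell-free plates of MEM plus 10% FBS received 23 nL compound or DMSO vehicle; blue-channel (405/460 nm) intensity scored against triamterene as reference fluorophore.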
# [16] = qHTS assay to test for compound auto fluorescence at 535 nm (green) in HepG2 cell free culture (AID 720686)
# [17] = qHTS assay to test for compound auto fluorescence at 460 nm (blue) in HepG2 cells (AID 720687)
# In short: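 Blue-channel autofluorescence (Ex/Em 405/460 nm, triamterene-equivalent) was measured after 1 hr compound exposure at 37 C, 5% CO2. Cells were HepG2, plated overnight at 37 C in MEM plus 10% FBS.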
# [18] = target: Glucocorticoid receptor (Homo sapiens) (UniProt P04150); assay: qHTS assay to identify small molecule agonists of the glucocorticoid receptor (GR) signaling pathway (AID 720691; active = well fitted activation curve with a large enough effect in the signal ratio in the repeat runs, not every such curve was filed as active; inconclusive = weak or mixed curves, or effect the other way; inactive = no such curve, though single readings can be large or run the other way; the % refers to the signal ratio; also: potency is read from the fitted curve at half-maximal effect); details: GR-bla HeLa, beta-lactamase reporter ratio, 18 h; activation: at 62.4 µM (top of the series)
# In short: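 Compounds in DMSO, alongside positive controls, were added to GR-bla HeLa reporter cells and incubated 18 h at 37 C; GRE-driven beta-lactamase was detected by fluorescence after 2 h with FRET substrate at room temperature.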
# [19] = target: Glucocorticoid receptor (Homo sapiens) (UniProt P04150); assay: qHTS assay to identify small molecule antagonists of the glucocorticoid receptor (GR) signaling pathway (AID 720692; active = well fitted inhibition curve with a large enough effect in the signal ratio in the repeat runs, not every such curve was filed as active; inconclusive = weak or mixed curves, or effect the other way; inactive = no such curve, though single readings can be large or run the other way; the % refers to the signal ratio; also: potency is read from the fitted curve at half-maximal effect)
# In short: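 In a 1536-well cell format, compounds were added 4 h after seeding GR-bla HeLa cells, together with dexamethasone at 5 nM final; reporter activity was measured by FRET-substrate fluorescence following 18 h at 37 C.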
# Glucocorticoid receptor (Homo sapiens), sequence (P04150 whole entry, looked up): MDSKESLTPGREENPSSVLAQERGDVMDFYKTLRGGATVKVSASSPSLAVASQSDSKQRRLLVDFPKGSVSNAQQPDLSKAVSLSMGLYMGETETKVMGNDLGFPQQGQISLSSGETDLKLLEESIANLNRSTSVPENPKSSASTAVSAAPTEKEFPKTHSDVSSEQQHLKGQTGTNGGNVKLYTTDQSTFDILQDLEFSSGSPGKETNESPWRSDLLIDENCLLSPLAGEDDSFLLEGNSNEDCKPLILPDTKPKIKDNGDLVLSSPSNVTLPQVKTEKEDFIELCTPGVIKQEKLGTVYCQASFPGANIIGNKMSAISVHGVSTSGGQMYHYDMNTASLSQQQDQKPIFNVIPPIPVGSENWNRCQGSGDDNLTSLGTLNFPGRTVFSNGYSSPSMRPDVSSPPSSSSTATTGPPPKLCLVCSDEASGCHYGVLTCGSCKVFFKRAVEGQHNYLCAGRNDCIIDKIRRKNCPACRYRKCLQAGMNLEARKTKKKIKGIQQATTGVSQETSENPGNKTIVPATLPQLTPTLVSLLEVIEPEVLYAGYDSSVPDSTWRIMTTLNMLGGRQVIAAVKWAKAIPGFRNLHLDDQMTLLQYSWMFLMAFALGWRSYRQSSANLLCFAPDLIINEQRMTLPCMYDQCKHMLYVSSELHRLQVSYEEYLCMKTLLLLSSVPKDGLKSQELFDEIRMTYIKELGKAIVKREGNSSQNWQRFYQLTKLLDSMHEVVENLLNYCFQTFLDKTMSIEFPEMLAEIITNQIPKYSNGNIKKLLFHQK
Structure (SMILES),Potency [1],Potency [2],Potency [3],Potency [4],Potency [5],Potency [6],Potency [7],Potency [8],Potency [9],Potency [10],Potency [11],Potency [12],Potency [13],Potency [14],outcome [15],Potency [16],outcome [17],Potency [18],Potency [19]
C[N@+]12CCCC[C@@H]1CCC(=C(c1cccs1)c1cccs1)C2,inactive,inactive,inactive,inactive,inactive,inactive,inactive,inactive,inactive,inactive,inactive,inactive,inactive,inactive,inactive,inactive,inactive,inactive,–
CCCCCCCCCCCC(=O)OC[C@@H](O)C1OC[C@H](O)[C@H]1O (some centres not stated),inactive,inactive,inactive,inactive,inactive,inactive,inactive,inactive,inactive,inactive,inactive,inactive,inactive,inactive,inactive,inactive,inactive,inactive,inactive
FCOC(C(F)(F)F)C(F)(F)F,inactive,inactive,inactive,inactive,inactive,inactive,inactive,inactive,inactive,inactive,inactive,inactive,inactive,inactive,inactive,inactive,inactive,inactive,inactive
Cn1c(=O)c2c(ncn2CCOC(=O)C(C)(C)Oc2ccc(Cl)cc2)n(C)c1=O,inactive,inactive,inactive,inactive,inactive,inactive,inactive,inactive,inactive,inactive,inactive,inactive,inactive,inactive,inactive,inactive,inactive,inactive,inactive
C=CCCCCCCCCC(=O)OC,inactive,inactive,inactive,inactive,inactive,inactive,inactive,inactive,inactive,inactive,inactive,inactive,inactive,inactive,inactive,inactive,inactive,inactive,–
CN[C@@H]1[C@H](O[C@H]2[C@H](O[C@H]3[C@H](O)[C@@H](O)[C@H](N=C(N)N)[C@@H](O)[C@@H]3N=C(N)N)O[C@@H](C)[C@]2(O)C=O)O[C@@H](CO)[C@H](O)[C@H]1O,inactive,inactive,inactive,inactive,inactive,inactive,inactive,inactive,inactive,inactive,inactive,inactive,inactive,inactive,inactive,inactive,inactive,inactive,–
C[C@]12CC[C@@H]3c4ccc(OC(=O)c5ccccc5)cc4CC[C@H]3[C@@H]1CC[C@@H]2O,inactive,inactive,inactive,inactive,2.98 µM (active),inactive,inactive,inactive,inactive,inactive,inactive,inactive,inactive,inactive,inactive,inactive,inactive,inactive,–
N[C@H](CC(=O)O)C(=O)O,inactive,inactive,inactive,inactive,inactive,inactive,inactive,inactive,inactive,inactive,inactive,inactive,inactive,inactive,inactive,inactive,inactive,inactive,–
COc1cc(/C=C/C(=O)N2CCN(CC(=O)N3CCCC3)CC2)cc(OC)c1OC,inactive,inactive,inactive,inactive,inactive,inactive,inactive,inactive,inactive,inactive,inactive,inactive,inactive,inactive,inactive,inactive,inactive,inactive,–
O=C(O)CCC/C=C\C[C@@H]1[C@@H](/C=C/[C@@H](O)COc2cccc(C(F)(F)F)c2)[C@H](O)C[C@@H]1O,inactive,inactive,inactive,inactive,inactive,inactive,inactive,inactive,inactive,inactive,inactive,inactive,inactive,inactive,inactive,inactive,inactive,inactive,–
CO[C@H]1C[C@@H]2CC[C@@H](C)[C@@](O)(O2)C(=O)C(=O)N2CCCC[C@H]2C(=O)O[C@H]([C@H](C)C[C@@H]2CC[C@@H](OCCO)[C@H](OC)C2)CC(=O)[C@H](C)/C=C(\C)[C@@H](O)[C@@H](OC)C(=O)[C@H](C)C[C@H](C)/C=C/C=C/C=C/1C,inactive,21.1 µM (active),29.8 µM (active),inactive,21.1 µM (active),inactive,inactive,inactive,inactive,inactive,inactive,inactive,inactive,inactive,inactive,inactive,inactive,inactive,7.56 µM (active)
O=[n+]1ccn([O-])c2ccccc21,inactive,inactive,inactive,inactive,inactive,inactive,inactive,inactive,inactive,inactive,inactive,inactive,inactive,inactive,inactive,inactive,inactive,inactive,inactive
COCC(=O)Nc1cc(Sc2ccccc2)ccc1N=C(NC(=O)OC)NC(=O)OC,inactive,inactive,4.22 µM (active),inactive,inactive,inactive,inactive,inactive,inactive,inactive,inactive,inactive,inactive,inactive,inactive,inactive,inactive,inactive,–
C#C[C@]1(O)CC[C@H]2[C@@H]3CCC4=CC(=O)CC[C@@H]4[C@H]3C(=C)C[C@@]21CC,inactive,inactive,inactive,inactive,inactive,inactive,inactive,inactive,inactive,inactive,inactive,inactive,inactive,inactive,inactive,inactive,inactive,inactive,0.379 µM (active)
O=C(O)COc1ccc(CCNS(=O)(=O)c2ccccc2)s1,inactive,inactive,inactive,inactive,inactive,inactive,inactive,inactive,inactive,inactive,inactive,inactive,inactive,inactive,inactive,inactive,inactive,inactive,inactive
CCCC(=O)Nc1c(I)cc(I)c(CC(CC)C(=O)O)c1I (configuration not stated),inactive,inactive,inactive,inactive,inactive,inactive,inactive,inactive,inactive,inactive,inactive,inactive,inactive,inactive,inactive,inactive,inactive,inactive,inactive
CC(/C=C/C=C(\C)C(=O)O[C@@H]1O[C@H](CO[C@@H]2O[C@H](CO)[C@@H](O)[C@H](O)[C@H]2O)[C@@H](O)[C@H](O)[C@H]1O)=C\C=C\C=C(C)\C=C\C=C(/C)C(=O)O[C@@H]1O[C@H](CO[C@@H]2O[C@H](CO)[C@@H](O)[C@H](O)[C@H]2O)[C@@H](O)[C@H](O)[C@H]1O,inactive,inactive,inactive,inactive,inactive,inactive,inactive,inactive,inactive,inactive,inactive,inactive,inactive,inactive,inactive,inactive,inactive,inactive,–
O=C(CCCCCCCCCCCCC1CCCC1)Nc1ccc(S(=O)(=O)c2ccc(NC(=O)CCCCCCCCCCCCC3CCCC3)cc2)cc1,inactive,inactive,inactive,inactive,inactive,inactive,inactive,inactive,inactive,inactive,inactive,inactive,inactive,inactive,inactive,inactive,inactive,inactive,inactive
CC(=O)OCC(=O)[C@@]1(O)[C@H](C)C[C@H]2[C@@H]3C[C@H](F)C4=CC(=O)C=C[C@]4(C)[C@H]3[C@@H](O)C[C@@]21C,inactive,inactive,inactive,inactive,inactive,inactive,inactive,inactive,inactive,inactive,inactive,inactive,inactive,inactive,inactive,inactive,inactive,0.0268 µM [inconclusive] (active),–
COc1ccc(C(=O)CCC(=O)O)c2ccccc12,inactive,inactive,inactive,inactive,inactive,inactive,inactive,inactive,inactive,inactive,inactive,inactive,inactive,inactive,inactive,inactive,inactive,inactive,–
C/C(=C(\CCOC(=O)c1ccccc1)SS/C(CCOC(=O)c1ccccc1)=C(/C)N(C=O)Cc1cnc(C)nc1N)N(C=O)Cc1cnc(C)nc1N,inactive,inactive,inactive,inactive,inactive,inactive,inactive,inactive,inactive,inactive,inactive,inactive,inactive,inactive,inactive,inactive,inactive,inactive,inactive
CCN(CC)c1ccc(C(=C2C=CC(=[N+](CC)CC)C=C2)c2ccccc2)cc1,2.37 µM (active),1.68 µM (active),7.5 µM (active),inactive,0.266 µM (active),inactive,inactive,inactive,inactive,inactive,inactive,inactive,inactive,inactive,–,inactive,inactive,–,–
Cc1c(O)cc2c(c1C)O[C@](C)(CCC[C@H](C)CCC[C@H](C)CCCC(C)C)CC2,inactive,inactive,inactive,inactive,inactive,inactive,inactive,–,inactive,inactive,inactive,inactive,inactive,inactive,inactive,inactive,inactive,inactive,inactive
